# Assay outcomes: PubChem, National Center for Advancing Translational Sciences (NCATS)
# The list is not random: actives were taken first. Their share in the collection is about 19%.
# Marburg entry inh: qHTS for inhibitors of binding or entry into cells for Marburg Virus; Marburg virus pseudotyped entry inhibition, cell reporter; Potency, µM (series often up to 37.8 µM), inactives show top-dose activity change, negative = inhibition, usual class: inhibitors; actives 1.8% (n = 300,000); AID 540276, 2011; calls by dose curve; tested in HEK293 cells; note: potency is the fitted concentration of half-maximal effect; % is set by controls: 0 for no effect and ±100 for the full control effect
# Pf growth 96h: Primary qHTS for delayed death inhibitors of the malarial parasite plastid, 96 hour incubation; P. falciparum luciferase reporter growth, 96 h; Potency, µM (top dose mostly 28.7 µM), for the others: top-dose activity change, negative = inhibition, actives largely listed as inhibitors; actives 6.9% (n = 320,000); note: potency is the fitted concentration of half-maximal effect; % is set by controls: 0 for no effect and ±100 for the full control effect
#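 Cell-based qHTS: luciferase-tagged P. falciparum in erythrocytes (2% hematocrit, 0.05% parasitemia final) incubated with compounds for 96 hours, 37 C, 5% CO2; luciferase detection reagent then added and luminescence measured.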
# Pf growth 48h: Primary qHTS for delayed death inhibitors of the malarial parasite plastid, 48 hour incubation; actives 5.9% (n = 310,000); P. falciparum luciferase growth in erythrocytes, 48 h; Potency, µM (top dose mostly 28.7 µM), without a hit: at the highest dose activity change, negative = inhibition, most hits filed as inhibitors; note: potency is the fitted concentration of half-maximal effect; % is set by controls: 0 for no effect and ±100 for the full control effect
#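 Cell-based growth assay: transgenic P. falciparum expressing firefly luciferase, cultured in red cells within RPMI 1640 containing 0.5% w/v Albumax, 24 mM bicarbonate and gentamycin. A drop in luciferase activity indicates inhibition.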
# LASV entry inh: qHTS for Inhibitors of binding or entry into cells for Lassa Virus | Lassa virus pseudotype entry inhibition, cell reporter | Potency, µM (series often up to 37.9 µM), inactives show at the highest dose activity change, negative = inhibition, most hits filed as inhibitors | actives 1.2% (n = 300,000); calls by dose curve; tested in HEK293 cells; note: potency is the fitted concentration of half-maximal effect; % is set by controls: 0 for no effect and ±100 for the full control effect; nearly all actives have a fitted effect of over 50% in size
# CHX counter: Cycloheximide Counterscreen for Small Molecule Inhibitors of Shiga Toxin. cell reporter, cycloheximide protein synthesis inhibition counterscreen. max response, %. actives 12% (n = 300,000); in the data active = max response mostly above about 13%, no sharp cut-off; inactive = mostly below about 14%; note: read at 38.3 µM for the half of the compounds with a filed dose; 0% is about no effect
# Shiga toxin inh: A qHTS for Small Molecule Inhibitors of Shiga Toxin | actives 9.2% (n = 290,000) | Vero cells, Shiga toxin protein synthesis inhibition reporter | inhibition, % at 38.7 µM; in the data active = inhibition mostly above about 28%, no sharp cut-off; inactive = mostly below about 43%; note: 0% is about no effect
# The depositor's hits bear a star; ? = inconclusive; / = no result shown; [ ] = remark or other dose. Unless noted, calls come from the whole dose curve; as a rule, active = well fitted inhibition curve with a large enough effect; inconclusive = small, poorly fitted or top-dose-only effect, or another doubt; inactive = no such curve, though single readings can be large or run the other way.
SMILES,Marburg entry inh,Pf growth 96h,Pf growth 48h,LASV entry inh,CHX counter,Shiga toxin inh
CCC1(C)Cc2c(C#N)c(N)n(N)c(=S)c2CO1 (stereo unspecified),-5%[46.1 µM],0%,?,-12%,-1,0
CCc1cc2c(COC(=O)c3c(C)noc3C)cc(=O)oc2cc1O,/,?,?,/,-2,-13
CCCc1cc2c(=O)c(-c3cscn3)c(C(=O)OCC)oc2cc1O,4%,-2%,31%,8%,7,31
O=C(N=Nc1c(O)n(Cc2ccccc2)c2ccccc12)c1ccc(O)cc1,?,12µM*,?,?,64*,60*
O=C(/C=C/c1cccs1)NC1CC1,/,45%,25%,/,19*,19
CC(C)c1ccc(Nc2ncccc2C(=O)O)cc1,?,20%,119%,?,43*,15
COc1cccc(CNC(=O)c2oc3c(c2C)-c2nn(Cc4cccc(Cl)c4)cc2CC3)c1,/,/,/,27%[46.1 µM],/,/
Cc1ccc(-c2c[n+](Cc3ccc(Cl)c(Cl)c3)c3n2CCC3)cc1,?,0.19µM*,1.7µM*,?,-1,-2
COC(=O)[C@@H]1C[C@H]2CC[C@H](O)C[C@H]2N1Cc1ccc(-c2ccccc2)cc1,/,-4%,15%,/,-6,-2
COc1cc2c(cc1OC)-c1cc(NC3CCCCCCC3)nc(=O)n1CC2,?,7.4µM*,?,14µM*,-4,-4
CCN(CC)S(=O)(=O)c1ccc(N2CCCCC2)c(NC(=O)C2CCN(C(=O)c3ccc(F)cc3)CC2)c1,?,9.3µM*,12µM*,-14%,/,/
Cc1cccc(/C=N/N2CCN(c3ccccc3)CC2)c1,?,19%,101%,?,42*,73*
O=C(Nc1cccnc1)Nc1ccccc1Cl,?,/,34%,?,26*,93
Cc1ccccc1CNC(=O)C1CCC(=O)N(CC2CCCCC2)C1 (stereo unspecified),0%,47%,-3%,1%,0,19
CCOC(=O)CN1C(=O)c2ccccc2C1=O,5%,/,4%,1%,-5,-8
Cc1ccc(C(=O)Nc2cccc(O)c2)cc1S(=O)(=O)N1CCCCCC1,?,-7%,6%,2%[46.1 µM],54*,61*
CSc1nc2c(cc1C#N)C(=O)CC(C)(C)C2,?,?,-7%,?,10,21
COc1ccc(N(CC(=O)N2CCc3ccccc32)S(=O)(=O)c2c(C)nn(C)c2C)cc1,-5%,8.3µM*,/,/,-5,-6
Cc1cc2c(cc(C(=O)N3CCC(C(=O)NC4CCCC4)CC3)n2Cc2c(F)cccc2Cl)o1,/,-9%,?,/,-3,-2
O=C(O)c1cccc(N2C(=O)c3ccc4c5c(ccc(c35)C2=O)C(=O)N(c2cccc(C(=O)O)c2)C4=O)c1,13%[46.1 µM],7%,-3%,-1%,-2,3
C(=C\c1ccccc1)/CSc1nc2ncccc2[nH]1,?,?,0%,-10%[46.1 µM],25*,53*
COc1ccc(C2=NOC(C(=O)N3CCCc4ccccc43)C2)cc1 (stereo unspecified),0%,175%,35%,-3%,23*,40
C/C(CC(=O)NC1CCCCC1)=N\NC(=O)c1ccccc1C,?,?,28%,/,14,63*
Cc1nc(-c2ccccc2)sc1C(=O)Nc1ccc(S(N)(=O)=O)cc1,?,3%,2%,-5%[46.1 µM],-2,-5
Cc1ncsc1C(=O)Nc1nc2c(s1)CCCC2,?,10%,/,?,62*,106*
O=S(=O)(c1ccc(Cl)cc1)c1cnc2ccccc2n1,-61%[46.1 µM],10µM*,?,?,1,-9
CCCOc1ccc(C(=O)CCNc2cccc(Cl)c2)cc1,?,-8%,52%,-15%,25*,130*
CCCc1cc(=O)[nH]c(SCC(=O)c2cc(C)n(CCOC)c2C)n1,10%,-23%,2%,6%,-2,20
O=C(N/N=C/c1ccc(N2CCOCC2)cc1)c1ccccc1OCCOc1ccccc1,?,?,?,?,10,12
